Screen size: about 190,000 compounds; about 270 (0.14%) were called active. Another 2% or so got no clear call; they are omitted. This is one part of a sample in which actives are shown more often than they occur. Unmarked numbers belong to inactive results.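 The calls were made as follows: active = GTP binding activity at least 20% away from the 100% baseline, either lowered as inhibitor or raised as activator; inconclusive = flagged as likely green fluorescent, judged across all proteins in the well; inactive = the rest.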
These molecules were tested against GTPase HRas (Homo sapiens) (UniProt P01112) (assay: HRas wt fluorescent GTP binding changes, either direction – biochemical, wildtype, bead-based flow cytometry, multiplex, primary screen (AID 759;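 also: 0% = unlabeled GTP competition control and 100% = no-compound control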)). Settings: GST-Ras wt beads, Bodipy-FL-GTP binding, at 10 µM, actives lie on both sides.
GTPase HRas (Homo sapiens), sequence (P01112 whole entry, looked up): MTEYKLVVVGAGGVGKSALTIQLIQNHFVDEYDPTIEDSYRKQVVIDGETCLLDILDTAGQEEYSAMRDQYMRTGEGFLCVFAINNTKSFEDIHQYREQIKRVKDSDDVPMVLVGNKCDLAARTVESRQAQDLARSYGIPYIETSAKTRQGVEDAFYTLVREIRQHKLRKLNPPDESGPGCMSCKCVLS

Structure (SMILES)	GTP binding activity
O=C(O)c1ccc2c3c(cccc13)C(=O)N(OS(=O)(=O)c1ccccc1)C2=O	84%
C=CCN1C2CCCC1CC(NC(=S)Nc1cccc(OC)c1)C2 (stereo unspecified)	99%
Nc1ccc(Cl)c(S(=O)(=O)Nc2ccccc2Cl)c1	98%
COC(=O)C1=C(C)NC(=O)/C1=C/c1ccc(CNS(=O)(=O)c2ccc(C)cc2)o1	97%
COc1ccc(/C=C(\C#N)C(=O)ONC2=NCCCCC2)cc1	97%
O=C(Nc1cccc(Cl)c1)c1cc([N+](=O)[O-])ccc1N1CCN(CCO)CC1	97%
CCOC(=O)c1cnc2c(c(C)nn2CC)c1Cl	96%
COC(=O)c1cccnc1NC(=S)NC(C)C	95%
CC(C)(C)C(=O)N(Cc1ccccc1)c1ccccn1	95%
COc1ccc(/C=C/CN2CCN(Cc3ccc(C)cc3)C(CCO)C2)cc1 (stereo unspecified)	105%
Cc1ccc(CSc2nc3[nH]ncc3c(=O)[nH]2)cc1	78% (active)
Cc1cccn2c(CN(C)C3CCCc4ccccc43)c(C(=O)N3CCOCC3)nc12 (stereo unspecified)	98%
Cc1cccc(C(=O)Nc2ccc3c(c2)C(=O)N(CC(C)C)C3=O)c1	96%
O=C(CCCc1ccccc1)NCc1ccccc1	94%
Cc1ccc(S(=O)(=O)N(C)c2ccc(OCC(=O)NC3=NCCS3)cc2)cc1	99%
CC(=O)c1ccc(N=C2SCCCN2C(=O)C2CCCCC2)cc1	97%
COc1c(F)c(F)c(C(=O)O)c(Nc2ccccc2C)c1F	98%
O=C(CC12CC3CC(CC(C3)C1)C2)NCc1ccco1	96%
COc1ccc(Cc2nnc(NC(=O)c3cc(OC)c(OC)c(OC)c3)s2)cc1OC	94%

Structure (SMILES)	GTP binding activity
COC(=O)Cc1c(O)ccn(Cc2cccc(C(F)(F)F)c2)c1=O	96%
CCc1nnc(NC(=O)CSc2nc(SC)ns2)s1	99%
Cc1ccc(NC(=S)N(CCN(C)C)Cc2cccs2)cc1C	93%
O=C1N/C(=N\N=C\c2ccco2)SC1Cc1ccc(F)cc1 (stereo unspecified)	97%
Cc1ccc(NC(=O)c2oc3ccccc3c2C)c([N+](=O)[O-])c1	101%
COc1ccc(S(=O)(=O)N2CCOCC2)cc1NC(=O)CSc1ncnc2ccccc12	93%
Cc1ccc(NC(=O)CSc2nc(CSc3ccc(C)cc3)cc(=O)[nH]2)cc1	95%
CC(C)(O)C#Cc1ncc(C(F)(F)F)cc1Cl	98%
CSc1nsc(SC)c1NC(=O)OC1CCCCC1	39% (active)
CCOC(=O)CN1CCC(c2ccccc2)CC1	98%
COc1ncnc2sc3c(c12)CCCC3	103%
CC1Cc2ccccc2N1C1=CC(=O)CC(C)(C)C1 (stereo unspecified)	99%
O=C(NCc1ccc(F)cc1)C(c1ccccc1)N(C(=O)c1csnn1)C1CC1 (stereo unspecified)	95%
Nc1ccc(S(=O)(=O)Nc2nccc(/C=C/c3ccc(Br)s3)n2)cc1	91%
CCOC(=O)c1ccc(Nc2cc(C)nc3nc(C)nn23)cc1	98%
COc1cccc(NCCC(=O)c2cccc([N+](=O)[O-])c2)c1	97%
O=C(O)CCCCCNc1ncnc2ccc(Br)cc12	97%
CC(C)N(C)C(=O)CCc1nnc(CCc2c[nH]c3ccccc23)o1	93%
CC(=O)c1sc(NC(=O)C2=NN(c3ccccc3)C(=O)CC2)nc1C	98%

Structure (SMILES)	GTP binding activity
CSc1ncccc1C(=O)OCc1ccc(Br)cc1	96%
CCOC(=O)C1CCCN(C(=O)/C=C/c2ccc(OC)cc2)C1 (stereo unspecified)	91%
CCOCCCNCc1ccc(OCc2ccc(F)cc2)c(OC)c1	97%
CC(=O)C1(C)N(O)C(C)(C)C(c2cccs2)=[N+]1[O-] (stereo unspecified)	98%
CC(=O)NC1C(OCc2ccccc2)OC(COC(C)=O)C(OC(C)=O)C1OC(C)=O (stereo unspecified)	102%
CCc1ccc(Nc2nnc(SCC(=O)c3ccc4c(c3)NC(=O)CO4)s2)cc1	99%
CCOc1cc(NC(=S)NCc2ccco2)c(OCC)cc1NC(=O)c1ccco1	98%
CCOc1ccccc1/C=N/NC(=O)CNC(=O)COc1ccccc1	97%
CSc1ccc(/C=N\NC(=O)CC(=O)NC(C)C)cc1	94%
CCOC(=O)c1nc(Nc2ccc(C(=O)OC)cc2)c2ccccc2n1	77% (active)
NS(=O)(=O)c1ccc(NC(=S)NNC(=O)c2cccs2)cc1	97%
CCOC(=O)C1(CCOC)CCN(Cc2ccc(C(=O)OC)cc2)CC1	98%
CCC(CC)NC(=O)CSc1nnc(-c2c[nH]c3ccccc23)o1	92%
CCC(C)NC(=O)/C=C/c1ccc(S(=O)(=O)NCc2ccco2)cc1 (stereo unspecified)	99%
C=CCn1c(COc2ccc(F)cc2)nnc1SCC(=O)Nc1cccc(S(N)(=O)=O)c1	96%
C=CCNc1nc(Nc2ccc(Cl)cc2)nc(OC)n1	104%
Nc1nnc(SCn2nnc3ccccc3c2=O)s1	95%
CN(C)C(=O)CSc1n[nH]c(-c2ccco2)n1	94%
